ATXN viability: cell viability loss in ATXN counter-screen | S2 cells (HEK-293 line with an ATXN2-luciferase reporter) viability, CellTiter-Fluor protease fluorescence, 24 h | Potency, µM (titrated, usually from 56.7 µM), actives largely listed as cytotoxic | actives 0.49% (n = 400,000); further: nearly all actives have a fitted effect of over 40% in size
HT1080-NT tox: kills 2HG-producing HT-1080-NT fibrosarcoma cells. Potency, µM (titrated, usually from 46.1 µM), usual class: cytotoxic. actives 1.6% (n = 360,000). HT-1080-NT fibrosarcoma viability, CellTiter-Glo ATP luminescence, 48 h. AID 686970;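 further: NT is the 2HG producing partner of a matched IDH1 knockdown line; nearly all actives have a fitted effect of over 55% in size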
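Luminescent CellTiter-Glo readout after 48 hours of compound exposure at 37 degrees C defined viability of HT-1080-NT cells. Activity was normalized to DMSO wells and cell-free media wells; concentration-response curves were fitted and assigned curve classes.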
ATXN2 expr inh: reduces ATXN2 reporter expression in HEK-293 cells; HEK-293 ATXN2-luciferase reporter, luminescence, 24 h; Potency, µM (titrated, usually from 57 µM), most hits filed as inhibitors; actives 0.72% (n = 360,000); further: nearly all actives have a fitted effect of over 55% in size
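ATXN2-luciferase reporter cells (luciferase flanked by upstream and downstream ATXN2 gene portions) were treated 24 h at 37 °C with compounds at up to 57 uM. SteadyGlo luminescence gave expression; GF-AFC fluorescence gave viability.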
HT1080 IDH1KD tx: HT-1080 IDH1 knockdown cell toxicity (counter line); Potency, µM (doses to about 46.1 µM), most hits filed as cytotoxic; AID 686971; actives 2% (n = 360,000); HT-1080 IDH1 knockdown viability, ATP luminescence, 48 h
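After a 2 h attachment period, IDH1KD HT-1080 cells took pin-transferred compound for 48 h at 37 °C; ATP-based luminescence after 10 min room-temperature reagent incubation reported viability.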
KB-V1 MDR tox: KB-V1 MDR subline cytotoxicity | KB-V1 MDR cells viability, CellTiter-Glo, 72 h | Potency, µM (doses to about 46.1 µM), most hits filed as cytotoxic | actives 3.4% (n = 400,000) | AID 1347076; further: nearly all actives have a fitted effect of over 60% in size
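qHTS viability screen in drug-selected KB-V1 MDR cells: 72 h compound treatment at 37 degrees C, ATP luminescence end point.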
KB-3-1 tox: KB-3-1 parental cell cytotoxicity | Potency, µM (top dose mostly 46.1 µM), most hits filed as cytotoxic | actives 1.4% (n = 400,000) | KB-3-1 viability, CellTiter-Glo ATP luminescence, 72 h; further: nearly all actives have a fitted effect of over 60% in size
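Screening of KB-3-1 cells (DMEM, 10% FBS, phenol-red free) ran from lowest to highest compound concentration; after 72 h at 37 °C viability was read luminescently and curves fitted.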
Large screens that a line does not name were inactive. Most compounds without a hit are left out; they make up all but 6.2% or so of the library. The call rests on the fitted dose curve; in most records, active means well fitted curve in the direction sought with a large enough effect; inconclusive means small, poorly fitted or top-dose-only effect, or another doubt; inactive means no such curve, though single readings can be large; an effect the other way counts as inactive or inconclusive.

COc1cc(CNCCN2CCOCC2)ccc1OCc1cccc(Cl)c1	HT1080-NT tox inconclusive, HT1080 IDH1KD tx inconclusive
C/C(=N\NC(=O)C(C)Oc1ccc([N+](=O)[O-])cc1)c1ccccn1 (stereo unspecified)	ATXN viability 7.1µM, HT1080-NT tox 2.2µM, ATXN2 expr inh inconclusive, HT1080 IDH1KD tx 2.2µM, KB-V1 MDR tox 5.2µM, KB-3-1 tox 8.2µM
CCC1=NN(C(=O)Cc2ccc(OC)cc2)C(O)(C(F)(F)F)C1 (stereo unspecified)	HT1080 IDH1KD tx inconclusive
O=S(=O)(c1ccc(F)cc1)n1ccc(-c2cccc(OCc3c(F)cccc3Cl)c2)n1	ATXN viability inconclusive, KB-V1 MDR tox 21µM, KB-3-1 tox inconclusive
Cc1[nH]cnc1C[C@H]1CCc2c(C)c3ccccc3n2C1=O	none (no result: HT1080-NT tox, ATXN2 expr inh, HT1080 IDH1KD tx, KB-V1 MDR tox, KB-3-1 tox)
CCOc1ccc(NC(=O)CC(c2ccccc2)c2ccc(F)cc2)cc1 (stereo unspecified)	KB-V1 MDR tox 18µM
C=CCn1nc([N+](=O)[O-])nc1Sc1cccc2cccnc12	HT1080-NT tox inconclusive, ATXN2 expr inh 22µM, HT1080 IDH1KD tx inconclusive, KB-V1 MDR tox 8.2µM, KB-3-1 tox inconclusive (no result: ATXN viability)
CCCC12CN3CC(C)(CN(C1)C3c1cn(CC)c3ccccc13)C2=O (stereo unspecified)	none (no result: HT1080-NT tox, HT1080 IDH1KD tx)
CCOC(=O)c1cnc2ccc(OCC)cc2c1NCc1ccccc1	ATXN viability inconclusive, ATXN2 expr inh inconclusive, HT1080 IDH1KD tx inconclusive, KB-V1 MDR tox 1.8µM, KB-3-1 tox inconclusive
CC(CSc1nnnn1-c1ccccc1)Cn1c(N2CCCC2)nc2c1c(=O)[nH]c(=O)n2C (stereo unspecified)	KB-V1 MDR tox 2.3µM
CCOc1ccc(C(C#N)N2CCOCC2)cc1OC (stereo unspecified)	none
CC(C)n1nc(C(=O)Nc2cccc(S(=O)(=O)NCc3ccco3)c2)c2ccccc2c1=O	KB-V1 MDR tox 21µM, KB-3-1 tox inconclusive (no result: ATXN2 expr inh)
CC(C(=O)Nc1ccc(S(=O)(=O)N2CCCC2)cc1)N1CCCC(C(N)=O)C1 (stereo unspecified)	none
COC(=O)[C@@H](NS(=O)(=O)c1ccc(F)cc1Br)C(C)C	none
CCOC(=O)N1CCN(C(=O)c2cc(-c3ccc(OCC)cc3)nc3ccccc23)CC1	ATXN viability inconclusive, HT1080-NT tox 5µM, HT1080 IDH1KD tx 5µM, KB-V1 MDR tox 2.3µM, KB-3-1 tox 4.6µM
CCOC(=O)C1(C)CCCCCN1C(=O)c1ccc(Cl)nc1 (stereo unspecified)	none
CC(C(=O)O)c1ccc(/C=C2\CCCCC2=O)cc1 (stereo unspecified)	none (no result: HT1080-NT tox, HT1080 IDH1KD tx, KB-V1 MDR tox, KB-3-1 tox)
COc1cccc(-c2cnc(C(O)c3ccc(C)cc3C)[nH]2)c1 (stereo unspecified)	none
C=CCc1cccc(C=NNC(=O)CN2CCN(Cc3ccccc3)CC2)c1O	ATXN2 expr inh 19µM (no result: ATXN viability, HT1080-NT tox, HT1080 IDH1KD tx, KB-V1 MDR tox, KB-3-1 tox)
COc1ccc(CCn2c(N)c(C(=O)NCc3ccco3)c3nc4ccccc4nc32)cc1OC	HT1080-NT tox inconclusive, ATXN2 expr inh inconclusive, HT1080 IDH1KD tx 18µM
S=C(Nc1ccc(Cl)c(Cl)c1)NC1CCCCC1	HT1080-NT tox 10µM, ATXN2 expr inh inconclusive, HT1080 IDH1KD tx inconclusive, KB-V1 MDR tox 16µM, KB-3-1 tox 18µM
Cc1cccc(N(CC(=O)Nc2ccccc2-c2ccccc2)S(=O)(=O)c2ccccc2)c1C	KB-V1 MDR tox 20.6µM, KB-3-1 tox inconclusive
CCOC(=O)c1c(C)[nH]c(C(=O)OC(C(=O)N(C)C)c2ccccc2)c1C (stereo unspecified)	KB-3-1 tox inconclusive (no result: ATXN viability, HT1080-NT tox, ATXN2 expr inh, HT1080 IDH1KD tx)
O=C(CNC(=O)C1CCCCC1)Nc1ccccc1Cl	none
CCOc1cc(/C=C/C(=O)Nc2ccc(C(=O)NCCN(CC)CC)cc2)ccc1OCC(C)C	HT1080-NT tox inconclusive, HT1080 IDH1KD tx inconclusive, KB-3-1 tox 18µM (no result: ATXN viability, ATXN2 expr inh)
CCOC(=O)c1c(-c2ccc(C)o2)csc1NC(=O)CN1CCCCC1	HT1080-NT tox inconclusive, HT1080 IDH1KD tx inconclusive, KB-V1 MDR tox inconclusive
